Reference: PubChem BioAssay (NCI)
Several values for one entry are separate records, joined by “and”; a condition that tells them apart may be missing. Equal entries are not always repeated. Compounds without any hit were thinned out: in the full panel of roughly 79,000, 15% have a hit. Some compounds were tested as several samples or in several runs, with calls that do not always agree. Activity calls are given as the source filed them. No stated cut-off is given here; in the data, active means growth inhibition above about 70%; inactive means the rest.

Assays:
[1] = NCI Yeast Anticancer Drug Screen. Data for the rad50 strain (AID 155);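 further: 0% = growth of vehicle-only cultures of the same strain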; conditions: S. cerevisiae rad50 strain growth inhibition; at 50.0 µM; stronger effect = higher value
Summary of the method: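 Yeast carrying a defined DNA repair defect were exposed to test compounds, and growth was compared with vehicle-treated controls to give percent inhibition.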

[2] = NCI Yeast Anticancer Drug Screen. Data for the mec2-1 strain (AID 157); conditions: S. cerevisiae mec2-1 strain, at 50.0 µM, stronger effect = higher value
Summary of the method: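 Compounds were applied to mec2-1 yeast cells. Their growth was then compared with that of vehicle-treated cultures to give growth inhibition.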

[3] = NCI Yeast Anticancer Drug Screen. Data for the sgs1 mgt1 strain (AID 161);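 further: 0% = growth of cultures given vehicle only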; conditions: S. cerevisiae sgs1 mgt1 strain, at 50.0 µM, stronger effect = higher value
Summary of the method: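 Compounds are added to genetically altered yeast, and growth is compared with cultures given vehicle alone to give percent inhibition.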

[4] = NCI Yeast Anticancer Drug Screen. Data for the cln2 rad14 strain (AID 165);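 further: 0% = growth equal to vehicle treated cultures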; conditions: S. cerevisiae cln2 rad14 strain, at 50.0 µM, stronger effect = higher value
Summary of the method: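 Strain: cln2 rad14 yeast, altered in cell cycle control and DNA damage repair. Read-out: growth inhibition vs vehicle.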

[5] = NCI Yeast Anticancer Drug Screen. Data for the bub3 strain (AID 167); conditions: S. cerevisiae bub3 mutant strain, at 50.0 µM, stronger effect = higher value
Summary of the method: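 Compounds were applied to a genetically altered yeast strain carrying a cell-cycle control defect. Growth inhibition was scored against vehicle-treated controls.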

[6] = NCI Yeast Anticancer Drug Screen. Data for the mlh1 rad18 strain (AID 175); conditions: S. cerevisiae mlh1 rad18 strain growth inhibition; at 50.0 µM; stronger effect = higher value
Summary of the method: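 A repair-deficient yeast strain is exposed to test compound, and growth is scored relative to vehicle-treated controls.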

Measured: growth inhibition

ClC(OC(Cl)C(Cl)(Cl)Cl)C(Cl)(Cl)Cl (centres undefined)
inactive: [1] 52% | [2] 6.1% | [3] 30.9% | [4] 20.9% | [5] 46.5% | [6] 26.2%

CCCCN=C=S
inactive: [1] 45.7% | [2] -11.7% | [3] 21.8% | [4] 5.15% | [5] -3.8% | [6] 19%

Cc1ccc(O)c(CN2CCN(Cc3cc(C)ccc3O)CC2)c1
inactive: [1] 3.1% | [2] 15.8% | [3] 13.2% | [4] -2.15% | [5] 14.4% | [6] 7.8%

C=CC(=O)NCNC(=O)C=C
inactive: [1] 21.9% and 5.15% | [2] 19.3% and 1.85% | [3] 8.75% and -4.05% | [4] 10.6% and 4.3% | [5] 5.25% and -11.3% | [6] -15.8% and -2.9%

O=C(CC(=O)C(=O)Nc1ccccc1)CC(c1ccccc1)c1c(O)c2ccccc2oc1=O (centres undefined)
inactive: [1] 9% | [2] 5.3% | [3] 26.4% | [4] 12.6% | [5] 1.4% | [6] 18.5%

CN(C)P1P(N(C)C)P(N(C)C)P1N(C)C (centres undefined)
inactive: [1] -25.4% | [2] 9.75% | [3] 2.2% | [4] -58.7% | [5] -7.5% | [6] -1.2%

c1cc(CCN2CCCCC2)ccn1
inactive: [1] -2.75% | [2] -6.25% | [3] -26.5% | [4] -81.7% | [5] -21.4% | [6] -25.1%

[Co+2].[Co+2].[O-]CCCN=Cc1ccccc1[O-].[O-]CCCN=Cc1ccccc1[O-]
inactive: [1] 53.5% | [2] 46% | [3] 60.8% | [4] -5.1% | [5] 30.6% | [6] 58.1%

CC(CC(C)(C)C)C(=O)Cl (centres undefined)
inactive: [1] 7.85% | [2] -2.7% | [3] 5.35% | [4] 10.9% | [5] 4.15% | [6] 23.4%

CC(C)(C)C(=O)CC(=O)C(C)(C)C.[Cl][Sb]1([Cl])[c]2ccccc2Cc2cccc[c]21
inactive: [1] -1.05% | [2] 23.9% | [3] 20.1% | [4] -13.8% | [5] 0.75% | [6] 8.95%

CCOP(=O)(OCC)C(N)Cc1ccc(OC)c(OC)c1 (centres undefined)
inactive: [1] -3.85% | [2] -4% | [3] 2.35% | [4] 19.9% | [5] 13% | [6] -16.6%

O=[N+]([O-])c1cc(C2CCCCC2)c(O)c([N+](=O)[O-])c1
21.2% (inactive) and 81.8% (active): [5]
18% (inactive) and 80.8% (active): [3]
inactive: [1] 47.3% and 47.2% | [4] -8.75% and 59.2%
26% (inactive) and 79.5% (active): [2]
26.4% (inactive) and 86.3% (active): [6]

CC1(C)C2=CC[C@H]3[C@@H]4CC[C@H](O)[C@@]4(C)CC[C@@H]3[C@@]2(C)CC[C@@H]1O
inactive: [1] -2.6% | [2] -16.4% | [3] -4.75% | [4] -19.4% | [5] 5.35% | [6] -3.15%

CCOC(=O)C1C2(C)NC(=O)C1(Cc1ccccc1)c1ccc(O)cc1O2 (centres undefined)
inactive: [1] 4.05% | [2] 3.1% | [3] -13.1% | [4] 0.05% | [5] 2.5% | [6] -1.05%

CCC1(C(C)C)C(=O)NC(=S)N(C)C1=O (centres undefined)
inactive: [1] 29.6% | [2] -5.45% | [3] 2.9% | [4] 2.85% | [5] 0.95% | [6] 12.8%

CCOC(=O)C(Br)Br
inactive: [1] 20% | [2] -2.7% | [3] -13.9% | [4] 22.2% | [5] 23.3% | [6] 10.6%

N.N.N.N.O=S(=O)([O-])[O-].[Co+3].[OH3+].[OH3+]
inactive: [1] 2.25% | [2] -0.6% | [3] -22.5% | [4] 26.1% | [5] -4.7% | [6] -0.15%

CSP(=S)(SC)SC
inactive: [1] 24% | [2] -5.7% | [3] 13.4% | [4] 22.1% | [5] -7.95% | [6] -15.8%

CCCCN(CCCC)CC(O)c1ccc(Cl)c(Cl)c1 (centres undefined)
inactive: [1] -1.5% | [2] -21.3% | [3] 28.9% | [4] 41.3% | [5] 18% | [6] 7.75%

CCOC(=O)C1Oc2ccc([N+](=O)[O-])c3c2C1(O)CCC3 (centres undefined)
inactive: [1] 7.2% | [2] 1.3% | [3] 5.8% | [4] 26.6% | [5] -8.8% | [6] -6.65%

COP1(=S)OCC(C(C)(C)C)CO1 (centres undefined)
inactive: [1] 7.1% | [2] 1.2% | [3] -2.1% | [4] -14.4% | [5] 25.9% | [6] -3.55%

CC(=O)C1(c2ccccc2)CCNCC1
inactive: [1] -1% | [2] -13.1% | [3] 10.6% | [4] 11.9% | [5] -3.9% | [6] -3.35%

CCC[As](=O)(O)CC(C)C
inactive: [1] 3.2% | [2] -2.8% | [3] -4.9% | [4] 13.2% | [5] -0.4% | [6] -3.75%

Cc1nccc2c1[nH]c1ccc(Br)cc12
inactive: [1] 13.7% | [2] 11.6% | [3] -7.55% | [4] -2% | [5] 9.55% | [6] 1.25%

CO[C](=[W])c1ccccc1.[C-]#[O+].[C-]#[O+].[C-]#[O+].[C-]#[O+].[C-]#[O+]
inactive: [1] 12.2% | [2] -0.6% | [3] -2.3% | [4] 1.55% | [5] 1.05% | [6] -4.1%

CCC(C)C(CC)C(=O)NC(N)=O (centres undefined)
inactive: [1] 4.4% | [2] 4.55% | [3] -11.4% | [4] -1.35% | [5] 8.5% | [6] 0.95%

O=C1NC(=S)NC(=O)C1=Cc1ccc(-c2ccccc2)cc1
inactive: [1] 33.1% | [2] -12% | [3] 16.7% | [4] 15.6% | [5] 13.3% | [6] 15.3%

CCNCCC1(CC)C(=O)NC(=O)NC1=O
inactive: [1] -22.2% | [2] -16.8% | [3] -27.4% | [4] 2.2% | [5] -43.7% | [6] -10.6%

COc1ccc([As]=O)cc1[N+](=O)[O-] (centres undefined)
inactive: [1] 13.2% | [2] 1.15% | [3] 11.1% | [4] 14.2% | [5] -19% | [6] 8.2%

O=C1CC2OCC=C3CN4CCC56c7ccccc7N1C5C2C3CC46O (centres undefined)
inactive: [1] 25.3% | [2] -21.2% | [3] 6.1% | [4] -1.2% | [5] 30.7% | [6] -62.1%

N#CCc1ccccc1
inactive: [1] 8.5% and -45.5% | [2] 17.6% and 3.2% | [3] -7.35% and -21.4% | [4] 13.7% and 5.6% | [5] 15.4% and -1.05% | [6] 4.85% and -6.65%

S=c1nccc[nH]1
inactive: [1] 37.5% | [2] 24.2% | [3] 34.5% | [4] 37.5% | [5] 0.35% | [6] 17.4%

CN(C)CCCCCCN(C)C
inactive: [1] -8.85% | [2] 3.9% | [3] -12.5% | [4] -9.8% | [5] 6.9% | [6] -4.75%

c1ccc(-c2ccc([As](c3ccccc3)c3ccccc3)cc2)cc1
inactive: [1] 11.4% | [2] 4.5% | [3] 19.6% | [4] 3.85% | [5] 7.6% | [6] 11.8%

CCCC1C(=O)NC(=O)NC1=O
inactive: [1] 6.3% | [2] -6% | [3] -0.75% | [4] -10.9% | [5] 3.75% | [6] -1.05%

O=C1NC(=O)C2(OC3c4ccccc4C=CN3C3=C2C(=O)CCC3)C(=O)N1 (centres undefined)
inactive: [1] 11.5% | [2] 1.8% | [3] -6.1% | [4] 52.4% | [5] 10.1% | [6] 7.4%

O=C(O)C1C(C(=O)O)C2(Cl)C(Cl)=C(Cl)C1(Cl)C2(Cl)Cl.[Cd] (centres undefined)
inactive: [1] 61.4% | [2] 13.9% | [3] -0.2% | [4] -14.7% | [5] -6.75% | [6] 19.4%

O=C(Nc1cccs1)c1c(O)[nH]c(=S)[nH]c1=O
inactive: [1] -1.35% | [2] 20.9% | [3] 25.1% | [4] 16.8% | [5] 7.05% | [6] 4.5%

COc1ccc([C@H]2N[C@@H]2c2ccccn2)cc1
inactive: [1] 3.25% | [2] -1.5% | [3] -7.2% | [4] 17.1% | [5] 4.8% | [6] 20.9%
